High-throughput results: PubChem, Center for Chemical Genomics, University of Michigan
Most compounds without a hit are left out; they make up all but 0.9% or so of the library.
TAR Tat displ – HIV-1 TAR-Tat binding disruption. AID 1259389. 0.6% of 100,000 active. z-score (test concentration not listed). HIV-1 TAR RNA, Tat peptide displacement FRET; hits give high values; active = z-score of 3 or more in at least 2 runs
CDC25B-CDK2 inh – human CDC25B-CDK2/CyclinA binding inhibition; P30305+P24941; HTRF CDC25B-CDK2/CyclinA binding, anti-His/anti-Flag; hits give high values; z-score (concentration not given with the values); 0.72% of 94,000 active; in the data active = z-score above about 3.2
* marks the source's active call; other numbers are inactive results; nt = not tested or not shown.

SMILES	TAR Tat displ	CDC25B-CDK2 inh
CSc1cccc(NC(=O)CSc2nc(-c3ccc4c(c3)OCO4)nc3cc(=O)[nH]n23)c1	21.9*	nt
O=C1CC(c2cccs2)Cc2nc(NCCSc3ccc(Cl)cc3)ncc21 (centres undefined)	0.17	21.3*
O=C(O)c1cc(O)c2c(c1)[C@@H]([C@H]1c3cc(C(=O)O)cc(O)c3C(=O)c3c(O[C@H]4O[C@H](CO)[C@@H](O)[C@H](O)[C@H]4O)cccc31)c1cccc(O[C@H]3O[C@H](CO)[C@@H](O)[C@H](O)[C@H]3O)c1C2=O	22*	nt
Cc1cc(C)cc(NC(=O)CSc2nc(-c3ccc(Cl)cc3)nc3cc(=O)[nH]n23)c1	22.9*	nt
O=C1CC(C(=O)Nc2ccc3c(c2)OCO3)n2ncnc2N1 (centres undefined)	-2.09	0.99
Nc1ccc2nc(SCC(=O)c3ccc(-c4ccccc4)cc3)sc2c1	nt	16.8*
CCCCc1ccc(NC(=O)NCCNc2nccc(C(F)(F)F)n2)c(C)c1	nt	-2.84
O=[N+]([O-])c1ccc(C=Nc2ccc3c(c2)OCCO3)s1	nt	-0.82
O=c1[nH]c2ccc(NCC#Cc3ccccc3)cc2[nH]1	0.85	0.12
Cc1cc(F)ccc1Nc1nc2ccccc2n2cnnc12	0.82	-0.66
N#Cc1nc(-c2ccc(S(=O)(=O)N3CCc4ccccc4C3)cc2)oc1NCCCn1ccnc1	2.69	10.7*
COC(=O)c1c(OC)cc2c(c1C)Oc1c(Cl)c(OC(C)=O)c(Cl)c(C)c1C(=O)O2	-0.25	nt
Cc1nc2cc(NCc3ccncc3)ccc2n1C	-0.77	13.9*
Cc1cccc(C)c1NC(=O)CCN1CCOCC1	nt	-2.14
CC1=NN(c2nc(-c3ccc(Cl)cc3)cs2)C(=O)/C1=C\c1ccc2c(c1)OCO2	nt	6.93*
Cc1cc(-c2ccc(=O)[nH]n2)cc(S(=O)(=O)N2CC(C)CC(C)C2)c1C (centres undefined)	1.57	nt
CCOC(=O)N1CCc2c(sc3c2C(=O)NC(c2ccc(OC)cc2)N3)C1 (centres undefined)	-2.76	16.1*
COCCCNc1nc2c(S(=O)(=O)c3ccccc3)nnn2c2ccccc12	1.11	-1.88
CCOC(=O)/C=C/C(=O)O	nt	-0.92
C(=C\c1nc2ccccc2n1CCOc1ccccc1)/c1ccco1	-6.2	0.36
Cc1nc(-c2ccc(C)c(S(=O)(=O)NCCC(C)C)c2)cs1	1.82	nt
O=C(CSc1ncnc2c1sc1cccc(F)c12)NCc1ccco1	0.27	nt
COc1ccc2c(c1)CC(NC(=O)NCCCN1CCCC1)CO2 (centres undefined)	0.68	nt
Cc1nc2c(c(SCC(=O)c3ccc(O)cc3O)n1)CCC2	0.06	-1.19
O=C1c2ccccc2-c2onc3c(N4CCOCC4)cc(Nc4ccccc4)c1c23	0.02	-2.2
SMILES	TAR Tat displ	CDC25B-CDK2 inh
Cc1ccc2c(=O)c(C(=O)O)c[nH]c2n1	19.6*	1.51
CCCCN1C(=O)C(O)(CC(=O)c2ccc(C(C)C)cc2)c2ccccc21 (centres undefined)	-0.21	-0.27
CCc1cc2c3c([nH]c2cc1S(=O)(=O)Nc1ccc(Cl)cc1F)CCCC3=O	4.33*	nt
COc1cc(C2CC(=O)N3CN(C)CSC3=C2C#N)ccc1OCc1ccccc1 (centres undefined)	-1.26	4.08*
CCOc1c(Cl)cc(CNc2ncn[nH]2)cc1OC	-0.89	-0.46
Cc1cc(C)n2c(SCc3ccc(Br)cc3)nnc2n1	0.81	-1.4
O=C(NCc1ccccc1Br)c1cc2cccc3c2n1CCS3	1.04	nt
Cc1c(C(=O)NCc2ccc3c(c2)OCO3)oc2ccc3c(c12)C=CC(C)(C)O3	1.94	-0.13
CCc1nnc(SC(CC)C(=O)NCCOC)c2cc3sccc3n12 (centres undefined)	5.48	nt
O=C(CSCc1nc2cccnc2n1C1CCCCC1)N1CCCCC1	-2.74	nt
COc1cc2ncc(S(=O)(=O)c3ccccc3)c(N3CCC(C)CC3)c2cc1OC	1.04	1.55
CCCCNc1cc(N2CCN(CCO)CC2)c2noc3c2c1C(=O)c1ccccc1-3	7.7*	0.83
CCOC(=O)c1cc(C#N)c(Oc2ccccc2)nc1C(F)(F)F	nt	22.4*
O=C1c2ccccc2-c2onc3c(N4CCCCC4)cc(NCCN4CCOCC4)c1c23	6.42*	1.91
CCOC(=O)N1CCN(C(=O)c2cc3c(=O)n4ccccc4nc3n2C)CC1	2.25	nt
CC(C)CCNC(=O)C1c2c(n(C)c3ccccc23)SCC(=O)N1c1ccc2c(c1)OCO2 (centres undefined)	1.99	nt
O=C(NCc1ccc2c(c1)OCO2)c1nc(-c2ccncc2)no1	2.18	nt
Cc1ccc2nc(C3=C(O)CN(c4cccc(C(=O)O)c4)C3=N)[nH]c2c1	0.01	-3.06
Nc1c(-c2nc(-c3ccc(Cl)cc3)no2)nnn1-c1ccccc1F	0.47	nt
CCn1c[n+](CC(O)COc2ccccc2)c2cc(C)c(C)cc21 (centres undefined)	0.83	16*
Cc1cccc(OCc2cc(=O)n3nc(-c4ccco4)sc3n2)c1C	35*	-0.31
CCN(CC)C(=O)C1CCN(c2ncnc3onc(C)c23)CC1	2.78	nt
O=[N+]([O-])c1ccc(CSc2cc(-c3ccccc3)nc3ncnn23)cc1	nt	-1.95
O=C(CCc1nc2sc3c(c2c(=O)[nH]1)CCCCC3)N1CCN(c2ccc(F)cc2)CC1	-0.48	nt
Cn1cc(S(=O)(=O)N2CCCC2)cc1C(=O)NC1CCCc2ccccc21 (centres undefined)	2.27	nt
SMILES	TAR Tat displ	CDC25B-CDK2 inh
COc1cc(Br)c(CC2c3cc(OC)c(OC)cc3CCN2C)cc1OC (centres undefined)	0.98	nt
O=C(Nc1cccc(O)c1)c1cccc(N2C(=O)c3cccc([N+](=O)[O-])c3C2=O)c1	nt	5.13*
CCn1nc(C)c(CCNC(=O)Nc2cc(F)ccc2F)c1C	0.02	nt
Cc1ccc(NC(=O)CSc2nc(-c3ccc(Cl)cc3)nc3cc(=O)[nH]n23)cc1C	24.6	nt
CC(=O)Nc1ccc2c(c1)nc1n2CCN(C(C)C)C1	-7.6	-0.16
Cc1cc(C)cc(NC(=O)CSc2nc(-c3ccccc3)nc3cc(=O)[nH]n23)c1	0.65	nt
N#CC1=C2SCN(C3CCCCC3)CN2C(=O)CC1c1ccccc1Cl (centres undefined)	0.56	2.11
O=C1CC(C(=O)Nc2ccc(Cl)cc2)SC(=Nc2ccccc2)N1 (centres undefined)	-0.14	-1.61
N=C1C(c2nc3ccccc3[nH]2)=C(O)CN1c1ccc(F)cc1	0.18	-1.5
O=C(Cn1cc2c(n1)CCCCCC2)NCCCN1CCCC1=O	0.83	-1.62
COCCNc1cc(N2CCN(C)CC2)c2noc3c2c1C(=O)c1ccccc1-3	1.65	-2.47
Cn1c(=O)c2c(c3ccccc31)OC(=O)CC2c1ccccc1 (centres undefined)	-0.31	-0.44
Cc1c(C(=O)O)sc2ncnc(NCc3ccco3)c12	1.55	nt
CCOC(=O)c1c(N)sc(C)c1C	0.93	-0.25
O=C1C(Nc2ccc(F)cc2)=C(N2CCCCC2)C(=O)c2ccccc21	nt	8.02*
COc1ccc(C2=Nc3cccnc3NC(=O)C2)cc1	-5.05	15.7*
COc1cc(Cl)c(Cl)cc1Cl	nt	5.97
CC1O[P+]2(OC1C)OC(C)C(C)O2 (centres undefined)	nt	5.15*
O=C(CSC1=Nc2ccccc2C2=NC(Cc3c[nH]c4ccccc34)C(=O)N12)NC1CCCCC1 (centres undefined)	0.74	nt
CCOC(=O)c1cc(C#N)c(Sc2ccccn2)nc1C(F)(F)F	nt	-1.28
